Values joined by “and” are separate entries in the source; they are usually repeats but may differ in a detail not shown here. Equal values may be shown once. Inconclusive results are not listed. The source holds several records for some structures; these can differ, active in one and inactive in another. Active and inactive are the calls of the source. The calls were made as follows, unless noted: active = hit-call score of the fitted dose curve at least 0.9, where 1 is the maximum; inconclusive = response in the unintended direction; inactive = score below 0.9.
Experiments:
[1] = target: human Adenosine Transporter (Adot), SLC29A1 (gene 2030) (UniProt Q99808); test: NVS_TR_hAdoT: NovaScreen (NVS) Transporter Assay for human Adenosine Transporter (Adot) (AID 2283368)
Summary of the method: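 U937-derived membranes, cell-free radioligand binding, filter scintillation 1 h after dosing. 25 uM duplicate screen; hits (e.g. 30% inhibition) run in concentration-response up to 50 uM; loss of signal versus DMSO.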

[2] = target: Estrogen receptor (Homo sapiens) (UniProt P03372); test: OT_ERa_GFPERaERE_0480: Odyssey Thera (OT) 8-hour HeLa Transcription Induction Assay for Estrogen Receptor (AID 2283381; active = hit-call score of the fitted dose curve at least 0.9, where 1 is the maximum; inactive = score below 0.9)
Estrogen receptor (Homo sapiens), sequence (P03372 whole entry, looked up): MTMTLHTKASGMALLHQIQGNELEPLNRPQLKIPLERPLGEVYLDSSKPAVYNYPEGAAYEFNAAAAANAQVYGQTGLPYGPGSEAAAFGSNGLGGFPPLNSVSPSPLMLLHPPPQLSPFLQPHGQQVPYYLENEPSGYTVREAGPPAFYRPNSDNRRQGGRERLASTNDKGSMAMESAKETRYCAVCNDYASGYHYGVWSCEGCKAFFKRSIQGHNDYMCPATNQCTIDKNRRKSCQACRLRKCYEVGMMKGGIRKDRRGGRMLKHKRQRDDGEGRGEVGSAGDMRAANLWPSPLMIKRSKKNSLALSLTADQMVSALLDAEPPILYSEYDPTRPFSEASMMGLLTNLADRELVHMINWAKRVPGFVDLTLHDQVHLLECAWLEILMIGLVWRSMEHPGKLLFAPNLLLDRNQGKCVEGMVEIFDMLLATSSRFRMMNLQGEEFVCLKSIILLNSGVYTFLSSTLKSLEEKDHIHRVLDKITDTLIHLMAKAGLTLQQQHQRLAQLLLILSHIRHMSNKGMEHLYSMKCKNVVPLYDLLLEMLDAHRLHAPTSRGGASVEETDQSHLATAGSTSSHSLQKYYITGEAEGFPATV
Summary of the method: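 HeLa cells expressing GFP reporter under estrogen response element, imaged 8 h after dosing. GFP induction quantified by high-content fluorescence microscopy image analysis; gain of signal fitted versus DMSO.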

[3] = target: Estrogen receptor (Homo sapiens) (UniProt P03372); test: OT_ERa_GFPERaERE_0120: Odyssey Thera (OT) 2-hour HeLa Transcription Induction Assay for Estrogen Receptor (AID 2283382)
Summary of the method: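 HeLa cells were dosed for 2 h, then GFP reporter induction was quantified by fluorescence microscopy with high-content image analysis. Gain of signal fitted against DMSO baseline.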

[4] = target: Bile acid receptor (Homo sapiens) (UniProt Q96RI1); test: OT_FXR_FXRSRC1_0480: Odyssey Thera (OT) 8-hour HEK293T Protein-Complementation Assay for Farnesoid X receptor/SRC-1 Co-activator (AID 2283383)
Bile acid receptor (Homo sapiens), sequence (Q96RI1 whole entry, looked up, the tested form may be a part): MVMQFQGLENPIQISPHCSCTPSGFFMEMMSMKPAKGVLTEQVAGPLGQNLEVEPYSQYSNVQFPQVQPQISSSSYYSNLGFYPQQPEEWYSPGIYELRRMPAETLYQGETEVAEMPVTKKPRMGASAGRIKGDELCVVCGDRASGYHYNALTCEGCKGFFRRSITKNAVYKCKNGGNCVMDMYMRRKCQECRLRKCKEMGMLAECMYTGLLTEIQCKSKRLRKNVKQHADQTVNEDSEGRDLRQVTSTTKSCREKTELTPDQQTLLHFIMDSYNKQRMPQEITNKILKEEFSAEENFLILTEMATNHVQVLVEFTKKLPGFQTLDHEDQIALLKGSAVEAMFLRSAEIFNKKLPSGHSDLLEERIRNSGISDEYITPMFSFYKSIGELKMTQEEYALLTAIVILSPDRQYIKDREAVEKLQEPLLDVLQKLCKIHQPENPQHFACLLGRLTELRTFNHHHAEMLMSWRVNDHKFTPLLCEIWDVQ
Summary of the method: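 HEK293T protein-fragment complementation assay: FXR and SRC-1 coactivator are fused to reporter fragments, and their interaction restores a fluorescent reporter. Readout was taken 8 h after dosing, with gain of signal fit relative to DMSO.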

[5] = target: Retinoic acid receptor RXR-alpha (Homo sapiens) (UniProt P19793); test: OT_NURR1_NURR1RXRa_1440: Odyssey Thera (OT) 24-hour HEK293T Protein Complementation Assay for Nurr1/retinoid X receptor (RXR) (AID 2283386)
Retinoic acid receptor RXR-alpha (Homo sapiens), sequence (P19793 whole entry, looked up, the tested form may be a part): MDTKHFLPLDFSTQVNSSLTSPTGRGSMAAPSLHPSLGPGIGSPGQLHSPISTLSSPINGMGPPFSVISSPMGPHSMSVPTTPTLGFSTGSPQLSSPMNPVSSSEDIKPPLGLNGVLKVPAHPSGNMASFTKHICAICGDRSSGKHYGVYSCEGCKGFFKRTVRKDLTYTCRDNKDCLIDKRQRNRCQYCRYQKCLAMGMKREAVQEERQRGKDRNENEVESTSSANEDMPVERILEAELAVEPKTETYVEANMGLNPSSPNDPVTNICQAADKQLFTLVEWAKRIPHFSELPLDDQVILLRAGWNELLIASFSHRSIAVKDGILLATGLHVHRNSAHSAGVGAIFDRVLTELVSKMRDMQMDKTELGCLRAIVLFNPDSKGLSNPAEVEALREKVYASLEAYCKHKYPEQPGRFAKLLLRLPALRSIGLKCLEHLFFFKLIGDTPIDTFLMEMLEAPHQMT
Summary of the method: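 HEK293T protein-fragment complementation of Nurr1 and RXRα fused to reporter fragments; compounds 24 h. Fluorescence gain from reconstituted reporter fitted versus DMSO.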

[6] = target: human Thyroid Receptor Alpha (TRa), THRA (gene 7067) (UniProt P10827); test: NVS_NR_hTRa_Antagonist: NovaScreen (NVS) Nuclear Receptor Binding Assay for human Thyroid Receptor Alpha Antagonism (TRa) (AID 2283362);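 also: activity is loss of signal relative to DMSO baseline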
Summary of the method: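 Extracted protein, cell-free; 1 h incubation after dosing; AlphaLISA chemiluminescence binding readout. DMSO = baseline/neg ctrl; signal loss = activity. Primary: duplicate, 25 uM; secondary: conc. series on actives.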

[7] = target: guinea pig Sigma Receptor, Non-selective Binding, SIGMAR1 (gene 100135589) (UniProt Q60492); test: NVS_OR_gSIGMA_NonSelective: NovaScreen (NVS) Nuclear Receptor Binding Assay for guinea pig Sigma Receptor, Non-selective Binding (AID 2283367)
Summary of the method: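 Guinea pig brain membranes, cell-free radioligand binding; read 1 h after dosing by filter-based scintillation counting. Loss of signal vs DMSO baseline taken as displacement. Primary screen single concentration 25 uM in duplicate; actives retested in concentration series.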

[8] = target: Peroxisome proliferator-activated receptor gamma (Homo sapiens) (UniProt P37231); test: NVS_NR_hPPARg: NovaScreen (NVS) Nuclear Receptor Binding Assay for human Peroxisome Proliferator-activated Receptor gamma (PPARg) (AID 2283370)
Peroxisome proliferator-activated receptor gamma (Homo sapiens), sequence (P37231 whole entry, looked up): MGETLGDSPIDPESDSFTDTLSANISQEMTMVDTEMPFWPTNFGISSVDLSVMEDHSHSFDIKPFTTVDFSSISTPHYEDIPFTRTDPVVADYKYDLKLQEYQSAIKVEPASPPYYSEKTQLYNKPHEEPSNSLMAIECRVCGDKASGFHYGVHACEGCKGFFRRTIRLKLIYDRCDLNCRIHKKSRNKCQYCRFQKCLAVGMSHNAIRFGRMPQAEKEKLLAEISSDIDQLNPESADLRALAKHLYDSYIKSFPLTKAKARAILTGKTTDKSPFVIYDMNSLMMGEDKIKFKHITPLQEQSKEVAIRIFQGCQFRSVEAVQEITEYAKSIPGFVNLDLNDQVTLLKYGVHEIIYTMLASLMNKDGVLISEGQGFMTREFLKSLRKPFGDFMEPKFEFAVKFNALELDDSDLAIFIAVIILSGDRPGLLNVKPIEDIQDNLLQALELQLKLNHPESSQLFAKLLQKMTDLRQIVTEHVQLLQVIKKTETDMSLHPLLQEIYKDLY
Summary of the method: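 Chemicals were tested first in duplicate at 25 uM, then in concentration series if active. Binding to cell-free PPARg protein was measured by fluorescence polarization after 2 h, with loss of signal scored against DMSO.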

[9] = target: human Norepinephrine Transporter (NET), SLC6A2 (gene 6530) (UniProt P23975); test: NVS_TR_hNET: NovaScreen (NVS) Transporter Assay for human Norepinephrine Transporter (NET) (AID 2283377);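 also: cell-free membrane protein extracted from CHO cells expressing human NET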
human Norepinephrine Transporter (NET), SLC6A2 (gene 6530), sequence (P23975 whole entry, looked up): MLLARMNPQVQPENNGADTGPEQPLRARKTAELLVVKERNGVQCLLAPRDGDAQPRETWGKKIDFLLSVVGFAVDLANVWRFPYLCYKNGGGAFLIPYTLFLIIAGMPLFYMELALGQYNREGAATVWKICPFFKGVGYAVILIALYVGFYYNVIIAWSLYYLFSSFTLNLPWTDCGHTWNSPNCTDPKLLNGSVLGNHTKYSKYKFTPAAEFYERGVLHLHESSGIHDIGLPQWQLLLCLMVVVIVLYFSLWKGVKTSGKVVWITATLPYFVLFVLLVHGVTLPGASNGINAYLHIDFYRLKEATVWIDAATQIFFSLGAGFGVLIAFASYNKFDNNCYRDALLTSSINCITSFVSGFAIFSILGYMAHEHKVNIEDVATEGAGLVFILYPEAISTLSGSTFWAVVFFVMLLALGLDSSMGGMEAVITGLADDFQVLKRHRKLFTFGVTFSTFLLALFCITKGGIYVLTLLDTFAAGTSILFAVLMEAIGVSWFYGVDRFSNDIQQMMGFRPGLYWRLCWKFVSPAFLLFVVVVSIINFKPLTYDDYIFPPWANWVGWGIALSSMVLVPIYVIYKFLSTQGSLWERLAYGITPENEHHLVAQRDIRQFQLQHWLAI
Summary of the method: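 Radioligand binding to human NET in cell-free CHO-derived protein preparations, read by filter-based scintillation counting 1 hour after dosing. Loss of signal versus DMSO baseline indicated displacement; primary screening in duplicate at 25 uM, actives then titrated.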

[10] = target: Retinoic acid receptor RXR-alpha (Homo sapiens) (UniProt P19793); test: OT_NURR1_NURR1RXRa_0480: Odyssey Thera (OT) 8-hour HEK293T Protein Complementation Assay for Nurr1/retinoid X receptor (RXR) (AID 2283385)
Summary of the method: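 HEK293T cells expressing Nurr1 and RXRα fused to reporter fragments (protein-fragment complementation); fluorescence measured 8 h after dosing. Gain of signal fitted relative to DMSO.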

[11] = target: rat Androgen Receptor (AR), Ar (gene 24208) (UniProt P15207); test: NVS_NR_rAR: NovaScreen (NVS) Nuclear Receptor Binding Assay for rat Androgen Receptor (AR) (AID 2283366)
rat Androgen Receptor (AR), Ar (gene 24208), sequence (P15207 whole entry, looked up): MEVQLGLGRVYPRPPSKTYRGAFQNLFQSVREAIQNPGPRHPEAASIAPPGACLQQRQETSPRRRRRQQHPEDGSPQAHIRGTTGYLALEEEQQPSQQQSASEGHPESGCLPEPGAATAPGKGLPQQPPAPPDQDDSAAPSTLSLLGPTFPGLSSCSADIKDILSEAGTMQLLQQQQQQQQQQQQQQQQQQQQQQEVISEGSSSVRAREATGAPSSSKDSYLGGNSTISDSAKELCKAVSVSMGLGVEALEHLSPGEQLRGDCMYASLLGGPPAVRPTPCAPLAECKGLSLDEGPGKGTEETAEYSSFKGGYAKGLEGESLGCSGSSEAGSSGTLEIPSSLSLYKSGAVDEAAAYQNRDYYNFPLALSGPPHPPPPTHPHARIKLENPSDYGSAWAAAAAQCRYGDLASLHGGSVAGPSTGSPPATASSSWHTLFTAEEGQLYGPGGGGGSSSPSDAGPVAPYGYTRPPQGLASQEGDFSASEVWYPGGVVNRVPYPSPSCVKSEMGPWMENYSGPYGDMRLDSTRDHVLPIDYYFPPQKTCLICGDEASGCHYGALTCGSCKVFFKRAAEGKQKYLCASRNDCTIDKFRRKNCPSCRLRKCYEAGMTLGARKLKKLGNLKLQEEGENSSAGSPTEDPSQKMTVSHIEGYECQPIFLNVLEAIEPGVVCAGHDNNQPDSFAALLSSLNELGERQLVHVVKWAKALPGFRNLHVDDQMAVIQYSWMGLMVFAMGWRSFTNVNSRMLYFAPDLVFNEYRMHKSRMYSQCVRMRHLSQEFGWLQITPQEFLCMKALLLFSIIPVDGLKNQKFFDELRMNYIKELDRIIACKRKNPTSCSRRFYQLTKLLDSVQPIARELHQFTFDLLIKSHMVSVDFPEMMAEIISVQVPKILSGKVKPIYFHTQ
Summary of the method: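 Cell-free radioligand binding on extracts of prostate from testosterone-pretreated rats, read by filter-based scintillation counting 18 h after dosing. Loss of bound signal fitted positively versus DMSO; primary screen in duplicate at 25 uM, actives followed up in concentration series.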

[12] = target: Retinoic acid receptor alpha (Homo sapiens) (UniProt P10276); test: NVS_NR_hRARa_Agonist: NovaScreen (NVS) Nuclear Receptor Binding Assay for human Retinoic Acid Alpha Receptor Agonism (RAR) (AID 2283361)
Summary of the method: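 Cell-free TR-FRET binding read-out with extracted human RARα protein, read 2 h after compound addition. Gain of signal scored against DMSO baseline. Primary screen at a single 25 uM in duplicate; actives then retested in concentration series.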

[13] = target: Glucocorticoid receptor (Homo sapiens) (UniProt P04150); test: NVS_NR_hGR: NovaScreen (NVS) Nuclear Receptor Binding Assay for human Glucocorticoid Receptor (GR) (AID 2283363);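 also: activity is loss of specific radioligand binding signal relative to DMSO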
Glucocorticoid receptor (Homo sapiens), sequence (P04150 whole entry, looked up): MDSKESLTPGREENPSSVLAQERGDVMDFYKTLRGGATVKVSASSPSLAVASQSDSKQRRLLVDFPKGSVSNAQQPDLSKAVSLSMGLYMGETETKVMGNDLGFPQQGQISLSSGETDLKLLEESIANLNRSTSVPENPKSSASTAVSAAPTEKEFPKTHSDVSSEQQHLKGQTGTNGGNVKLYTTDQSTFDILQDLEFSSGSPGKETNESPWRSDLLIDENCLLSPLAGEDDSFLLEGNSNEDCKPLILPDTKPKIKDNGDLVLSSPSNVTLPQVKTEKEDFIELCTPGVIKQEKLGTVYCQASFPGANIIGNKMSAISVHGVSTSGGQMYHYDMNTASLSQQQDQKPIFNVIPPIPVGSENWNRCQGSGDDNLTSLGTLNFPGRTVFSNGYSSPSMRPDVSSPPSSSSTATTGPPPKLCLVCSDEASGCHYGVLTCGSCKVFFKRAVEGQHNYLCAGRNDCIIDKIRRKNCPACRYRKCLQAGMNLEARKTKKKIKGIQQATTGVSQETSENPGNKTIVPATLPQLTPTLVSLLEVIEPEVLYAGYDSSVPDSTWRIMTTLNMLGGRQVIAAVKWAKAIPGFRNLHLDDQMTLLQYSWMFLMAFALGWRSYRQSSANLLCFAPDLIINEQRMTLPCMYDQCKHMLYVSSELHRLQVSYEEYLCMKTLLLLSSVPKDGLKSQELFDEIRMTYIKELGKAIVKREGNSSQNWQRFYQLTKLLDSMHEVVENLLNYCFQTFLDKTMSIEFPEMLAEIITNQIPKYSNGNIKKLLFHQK
Summary of the method: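 Cell-free radioligand binding with extracted receptor protein, read by filter-based scintillation counting 16 hours after dosing. Loss of specific signal versus DMSO baseline was scored. Primary screen ran in duplicate at 25 uM; actives were followed up in concentration series.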

[14] = target: mouse Estrogen Receptor alpha (Era), Esr1 (gene 13982) (UniProt P19785); test: NVS_NR_mERa: NovaScreen (NVS) Nuclear Receptor Binding Assay for mouse Estrogen Receptor alpha (Era) (AID 2283378);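 also: hit means loss of bound radioligand signal relative to DMSO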
mouse Estrogen Receptor alpha (Era), Esr1 (gene 13982), sequence (P19785 whole entry, looked up): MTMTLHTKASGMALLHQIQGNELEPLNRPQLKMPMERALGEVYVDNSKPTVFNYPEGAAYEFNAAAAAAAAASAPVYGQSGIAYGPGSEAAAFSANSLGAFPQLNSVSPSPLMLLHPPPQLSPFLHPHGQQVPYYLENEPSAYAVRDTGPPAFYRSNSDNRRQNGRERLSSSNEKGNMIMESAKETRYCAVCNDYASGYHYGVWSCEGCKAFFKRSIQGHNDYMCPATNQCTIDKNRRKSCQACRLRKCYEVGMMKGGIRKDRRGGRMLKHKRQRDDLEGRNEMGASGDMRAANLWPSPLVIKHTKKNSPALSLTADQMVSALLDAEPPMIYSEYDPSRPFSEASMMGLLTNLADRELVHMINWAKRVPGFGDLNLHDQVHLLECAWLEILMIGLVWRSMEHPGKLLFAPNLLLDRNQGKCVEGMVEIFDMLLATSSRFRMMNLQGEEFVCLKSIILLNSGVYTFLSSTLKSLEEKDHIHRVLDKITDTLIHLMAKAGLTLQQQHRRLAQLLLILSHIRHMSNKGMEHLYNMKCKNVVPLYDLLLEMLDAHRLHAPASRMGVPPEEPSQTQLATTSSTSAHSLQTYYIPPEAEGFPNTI
Summary of the method: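 Extracted mouse Era incubated with tritiated or iodinated radioligand plus test chemical, 18 h. Bound fraction separated on filters, counted by scintillation. DMSO = negative control/baseline; duplicate single-point at 25 uM, then concentration-response follow-up.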

[15] = target: Bile acid receptor (Homo sapiens) (UniProt Q96RI1); test: OT_FXR_FXRSRC1_1440: Odyssey Thera (OT) 24-hour HEK293T Protein-Complementation Assay for Farnesoid X receptor/SRC-1 Co-activator (AID 2283384)
Summary of the method: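 HEK293T cells, 24 h after chemical dosing. FXR–SRC-1 coactivator interaction read as fluorescence from protein-fragment complementation of a split reporter. Gain of signal fitted against DMSO baseline.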

Measured: AC50

OB(O)O
inactive: [1] | [2] | [3] | [4] | [5]

S=C(S)NCCNC(=S)S.[Mn+2].[S-]C([S-])=NCCN=C([S-])[S-].[Zn+2]
active: [6] 7.34 µM | [9] 269 nM | [5] 40.2 µM [middle of 4 runs]
inactive: [7] | [1] | [8] | [9] | [10] | [5]

COC(=O)CSc1cc(N=c2sc(=O)n3n2CCCC3)c(F)cc1Cl
inactive: [11] | [4] | [10] | [5]

O=C(c1ccc(O)cc1O)c1ccc(O)cc1O
active: [12] 25 µM and 33.4 µM | [13] 9.33 µM and 8.91 µM and 10.9 µM | [11] 7.84 µM [middle of 4 runs] | [8] 40.4 µM | [14] 470 nM and 647 nM and 1.69 µM | [2] 2.11 µM and 2.15 µM and 2.89 µM | [3] 2.24 µM and 2.25 µM and 2.67 µM | [15] 50 µM and 28 µM
inactive: [12] | [8] | [14] | [4] | [10] | [5]
